Screening data deposited in PubChem by National Center for Advancing Translational Sciences (NCATS).
HCV inhibitor: HCV inhibition; Huh7.5.1 HCVcc-Cre infection, luciferase reporter, 44 h; Potency, µM (titrated, usually from 41.8 µM), for the others: top-dose activity change, negative = inhibition, hits mostly inhibitors; 340,000 tested, 3.4% active; also: potency is read from the fitted curve at half-maximal effect
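A cell-based infection assay in which seeded cells (1,000 per well) receive test compound after 4 h, are inoculated with HCVcc-Cre at approximately 0.5 moi, and are incubated 44 h before luminescence detection.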
FMDV antiviral: blocks foot and mouth disease virus; 410,000 tested, 1.2% active; FMDV antiviral cell-based qHTS; Potency, µM (series often up to 57.9 µM), for inactives: at the top dose activity change, negative = inhibition, most hits filed as inhibitors; calls by dose curve; tested in HEK293T cells; also: read-out not given here; potency is read from the fitted curve at half-maximal effect; nearly all actives have a fitted effect of over 45% in size
VACV mCherry inh: vaccinia inhibition (mCherry reporter); Vaccinia virus mCherry reporter infection, fluorescence; Potency, µM (highest dose often 36.5 µM), for the others: at the top dose activity change, negative = inhibition, most hits filed as inhibitors; 310,000 tested, 0.63% active; calls by dose curve; tested in A549 cells; also: potency is read from the fitted curve at half-maximal effect; nearly all actives have a fitted effect of over 35% in size
Sm TGR inh: blocks Schistosoma mansoni thioredoxin glutathione reductase; purified TGR, DTNB reduction, TNB absorbance 405 nm; Potency, µM (top dose mostly 114 µM), without a hit: at the highest dose activity change, negative = inhibition, usual class: inhibitors; 360,000 tested, 3% active; AID 485364; also: potency is read from the fitted curve at half-maximal effect; nearly all actives have a fitted effect of over 60% in size
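First, TGR (20 nM dispensed) and NADPH were mixed with compound. Second, a 15 min room-temperature incubation followed. Third, further NADPH and then DTNB were added to start the reaction. Finally, TNB absorbance was monitored kinetically.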
HCMV inh: blocks human cytomegalovirus replication | HFF cells, HCMV-luciferase reporter, 72 h; stronger effect = lower value | activity change, negative = inhibition, % at 57.5 µM | 410,000 tested, 4.5% active | AID 1259415; in the data active = activity change below about -60%; inconclusive = no clear call, values can overlap the other calls; inactive = above about -39%
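Two compound doses tested in HFFs infected with HCMV-luciferase, MOI 1 PFU/cell, 72 h at 37C. Lysate luminescence read with OneGlo; data normalized against buffer-only and 10uM Salinomycin inhibitor controls.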
VACV Venus inh: vaccinia inhibition (Venus reporter); Potency, µM (highest dose often 36.5 µM), without a hit: at the top dose activity change, negative = inhibition, hits mostly inhibitors; Vaccinia virus Venus reporter expression, fluorescence; 330,000 tested, 0.46% active; calls by dose curve; tested in A549 cells; also: potency is read from the fitted curve at half-maximal effect; nearly all actives have a fitted effect of over 30% in size
Starred values were filed as active, the others as inactive; i = inactive; ? = inconclusive; · = no result given; [ ] = dose if it differs, or a comment. The list is not random: actives were taken first. Their share in the collection is about 9.3%. Unless noted, calls follow the shape of the dose curve; as a rule, active = well fitted curve in the direction sought with a large enough effect; inconclusive = small, poorly fitted or top-dose-only effect, or another doubt; inactive = no such curve, though single readings can be large; an effect the other way counts as inactive or inconclusive. % is scaled to controls: 0 for no effect and ±100 for the full control effect.

SMILES	HCV inhibitor	FMDV antiviral	VACV mCherry inh	Sm TGR inh	HCMV inh	VACV Venus inh
O=C(Nc1ccc(F)cc1F)C1CCCN1S(=O)(=O)c1ccc(-c2ccc(=O)[nH]n2)s1 (stereo unspecified)	10%	-1%	·	-31%	-2	·
O=C(CSc1ccc2c(c1)OCCO2)Nc1ccc2c(c1)OCO2	-16%	-21%	·	2%	·	-14%
COc1cccc2cc(C(=O)C3=C(O)C(=O)N(Cc4ccco4)C3c3cccnc3)oc12 (stereo unspecified)	-4%	2%	1%	25µM*	·	-2%
Cc1nc2ccc(NC(=O)N3CCOCC3)cc2nc1C	10%	-5%	-11%	·	-36	1%
CC1C/C(=C/c2cccn2C)C(=O)/C(=C/c2cccn2C)C1 (stereo unspecified)	6.3µM*	?	·	0%	-11	·
CN(Cc1c(C(=O)N/N=C/c2ccc(O)cc2)nnn1-c1nonc1N)c1ccccc1	1%	-1%	·	5%	6	·
CCSc1nc(-c2ccccc2OC)nc2c1Cc1c(CO)cnc(C)c1O2	·	-13%	-15%	-5%	-35	-6%
O=C(COc1ccc2c(-c3ccccc3)cc(=O)oc2c1)Nc1ccc(CCO)cc1	7.1µM*	?	·	-6%	-68*	·
CCN(CC)S(=O)(=O)c1ccc(NS(=O)(=O)c2cccc(C)c2)cc1	8%	63%	·	16%[11.4 µM]	-5	·
CCOc1ccc(-c2nnc(SCC(=O)NCc3ccccc3Cl)o2)cc1	·	-11%	i	20µM*	7	-15%
O=C(Nc1ccc(Oc2ccccc2)cc1)c1csc([C@H]2C[C@H](O)[C@@H](CO)O2)n1	·	7.9µM*	-12%	·	-97*	-27%
CCCOC(=O)c1ccc(-[n+]2c(-c3ccccc3)cc(-c3ccccc3)cc2-c2ccccc2)cc1	?	14µM*	-6%	-33%	-98*	?
CC(C)Cn1c(N)c(C(=O)COC(=O)/C=C/c2ccccc2)c(=O)n(C)c1=O	7.1µM*	16µM*	?	-7%	-76*	-20%
CN(C)c1cc(NC(=O)CNC(C)(C)CC(C)(C)C)c2ccccc2n1	?	-26%	-12%	0%	-60*	-8%
CC(C)(O)C#Cc1ccc(CN2CCCC(CO)(Cc3cccc(Cl)c3)C2)cc1 (stereo unspecified)	?	-22%	·	-11%[57.1 µM]	-82*	·
CCCN(C(=O)c1cc(-c2ccco2)nc2ccccc12)c1c(N)n(Cc2ccccc2)c(=O)[nH]c1=O	-5%	0%	-20%	8.9µM*	-17	-15%
CCCN1C(=O)C(O)(CC(=O)c2ccc(C(C)C)cc2)c2ccccc21 (stereo unspecified)	·	-28%	-17%	5%	-31	-17%
Oc1cc2c(cc1CN1CCc3ccccc3C1)OCO2	10%	-19%	?	2.5µM*	1	-21%
CCN1CCN(C(=O)C2CCCN(S(=O)(=O)c3cc(Cl)ccc3Cl)C2)CC1 (stereo unspecified)	·	?	i	2%	?	-20%
CC(NC(=O)C1CCN(S(=O)(=O)c2cc([N+](=O)[O-])ccc2Cl)CC1)c1ccccc1 (stereo unspecified)	1%	-19%	-21%	-1%	-33	-27%
CCc1cccc(Nc2c([N+](=O)[O-])cc(C(=O)N3CC(=O)Nc4ccccc43)cc2[N+](=O)[O-])c1	14µM*	?	-3%	-31%	0	-18%
C[C@H](CO)N1C[C@H](C)[C@@H](CN(C)C(=O)Nc2ccc(C(F)(F)F)cc2)Oc2c(NS(=O)(=O)c3ccc(F)cc3)cccc2C1=O	48%	45%	-2%	·	9	-10%
CC1=C(C(=O)Nc2ccccc2)C(c2ccc(Cl)cc2)n2c(s/c(=C/c3cccc(OCC(=O)O)c3)c2=O)=N1 (stereo unspecified)	2%	16%	-1%	·	-68*	-9%
COc1ccccc1CNc1ncccn1	-2%	-7%	i	-16%	21	0%
COc1ccc(C)cc1NC(=O)CSc1nnc(COc2ccc(Cl)cc2)n1Cc1ccco1	?	-28%	·	?	-84*	·
SMILES	HCV inhibitor	FMDV antiviral	VACV mCherry inh	Sm TGR inh	HCMV inh	VACV Venus inh
CC(C)(C)c1ccc(CSc2cnn(C(C)(C)C)c(=O)c2Cl)cc1	?	?	-17%	-10%	-78*	?
COC(=O)c1ccc(NC(=O)c2cccc(C)c2)cc1	2%	41%	-3%	89µM*	41	-14%
CCC(CO)Oc1cc(NCc2ccc(C(F)(F)F)cc2)c2ncn(C(C)C)c2c1 (stereo unspecified)	11µM*	-21%	-26%	·	-28	-22%
O=C(N/N=C/c1ccco1)c1cc(-c2cccc(Br)c2)nc2ccccc12	?	-6%	?	-10%	-63*	-15%
COc1ccc(CCN(C)Cc2ccc(OCc3ccccc3)c(OC)c2)cc1OC	-12%	4%	i	7%	-8	-18%
CCc1oc2ccccc2c1C(=O)c1cc(Br)c(O)c(Br)c1	2%[8.37 µM]	?	-15%	-16%	-11	-16%
FC(F)(F)c1nc(-c2ccncc2)ncc1-c1nnnn1-c1ccccc1	-13%	-13%	·	2%	3	·
O=C(N/N=C/c1cn(-c2cccs2)nc1-c1ccccc1)c1ccccc1Cl	11µM*	6%	-11%	-3%	-17	-16%
O=C(Nc1ccccn1)c1ccc(S(=O)(=O)c2ccc(Cl)cc2)cc1	?	0%	-15%	-5%[57.1 µM]	-64*	-17%
N#Cc1nc(COc2ccc(F)cc2)oc1NCCCn1ccnc1	-5%	-3%	-16%	-13%	-28	-14%
CCc1ccc(OCC(=O)Nc2ccc(S(=O)(=O)Nc3onc(C)c3C)cc2)cc1	·	-11%	1%	-9%	0	-6%
CC(=O)Nc1ccc(S(=O)(=O)N2CCN(S(=O)(=O)c3ccccc3)CC2)cc1	20%	-9%	·	-12%	68	·
O=C(C1CCN(S(=O)(=O)c2cccnc2)CC1)N1CCN(c2ccc(Cl)cc2)CC1	?	?	·	6%	-90*	·
Cc1ccc(-n2nc3c(n2)/C(=N/O)CC/C3=N\O)cc1	-29%	0%	?	9%	114	-22%
O=C(CNc1cccc([N+](=O)[O-])c1)N/N=C/c1ccc([N+](=O)[O-])o1	?	11%	?	·	-66*	?
Cc1ccc(CN(CC(=O)NC2CCCC2)C(=O)c2csnn2)cc1	20%	-7%	-12%	-9%	1	-12%
Cc1cccc(OCCOC(=O)C2CCN(S(=O)(=O)c3ccc(C)c(C)c3)CC2)c1	20%	-11%	-6%	-24%	·	-18%
